According to PubChem BioAssay (NCATS):
Where “and” joins values, the source holds several entries; their conditions need not be identical. Equal values may be shown once. Inconclusive results are not listed. Calls of active or inactive are those of the source. Unless noted, calls come from the whole dose curve; as a rule, active = well fitted curve in the direction sought with a large enough effect; inconclusive = small, poorly fitted or top-dose-only effect, or another doubt; inactive = no such curve, though single readings can be large; an effect the other way counts as inactive or inconclusive.

Columns and labels:
Tov-21-G = assay: Primary qHTS to identify gynecologic anti-cancer compounds using libraries of approved drugs and bioactive compounds (AID 1345084); settings: Gynecologic cancer cell panel viability, ATPlite luminescence, 48 h; series mostly up to 57.5 µM; note: % is set by controls: 0 for no effect and ±100 for the full control effect; nearly all actives have a fitted effect of over 55% in size
Outline: (§1)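 48 h compound exposure at 37 C, 5% CO2; five-point qHTS. ATPlite luminescence readout of cell ATP.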

Tov112D = assay: as above; settings: Gynecologic cancer cell panel viability, ATPlite luminescence, 48 h; series mostly up to 57.5 µM
Outline: as §1

[1] = Drug repurposing screens with cells derived from glioblastoma tumor samples (AID 1345199); settings: GBM patient neurospheres viability, ATP luminescence, 48 h; for Potency: tumour line A; note: potency is the fitted concentration of half-maximal effect; for activity, negative = cell killing: % is set by controls: 0 for no effect and ±100 for the full control effect; for all read-outs here: nearly all actives have a fitted effect of over 40% in size
Outline: (§2)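 Primary testing used CD133+ neurospheres from four GBM patients, seven concentrations, 48 h exposure and ATP-based viability; confirmation added three slower-growing patient lines.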

astro = assay: as above; settings: viability, ATP luminescence, 48 h; series mostly up to 45.9 µM
Outline: as §2

[2] = biological target: Nuclear receptor subfamily 1 group I member 2 (Rattus norvegicus) (UniProt Q9R1A7); assay: qHTS assay for small molecule activators of the rat pregnane X receptor (rPXR) signaling pathway (AID 651751; call rule not given here; note: 0% is about no effect); settings: rPXR reporter cells, luciferase (One-Glo), 24 h
Nuclear receptor subfamily 1 group I member 2 (Rattus norvegicus), sequence (Q9R1A7 whole entry, looked up): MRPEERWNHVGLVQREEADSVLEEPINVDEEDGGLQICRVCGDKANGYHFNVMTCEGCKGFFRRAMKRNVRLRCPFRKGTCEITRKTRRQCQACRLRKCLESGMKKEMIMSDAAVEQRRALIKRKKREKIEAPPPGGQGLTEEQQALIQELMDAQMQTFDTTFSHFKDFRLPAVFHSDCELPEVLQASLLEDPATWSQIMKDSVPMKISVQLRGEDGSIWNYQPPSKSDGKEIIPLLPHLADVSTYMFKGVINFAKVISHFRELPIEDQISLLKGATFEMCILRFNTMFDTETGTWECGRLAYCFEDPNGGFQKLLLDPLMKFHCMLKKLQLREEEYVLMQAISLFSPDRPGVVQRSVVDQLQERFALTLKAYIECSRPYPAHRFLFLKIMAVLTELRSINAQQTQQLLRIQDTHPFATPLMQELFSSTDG

[3] = at 45.9 µM (top of the series), tumour line B

CO[C@@H]1[C@@H](O[C@@H]2O[C@H](C)[C@@H](O[C@H]3C[C@@](C)(O)[C@@H](O)[C@H](C)O3)[C@H](N(C)C)[C@H]2O)[C@@H](CC=O)C[C@@H](C)[C@@H](O[C@@H]2CC[C@H](N(C)C)[C@@H](C)O2)/C=C/C=C/C[C@@H](C)OC(=O)C[C@H]1OC(C)=O
inactive: Potency (Tov-21-G) | Potency (Tov112D) | activity, negative = cell killing [1, 3] -18.6% | Potency (astro)
active: Potency [1] 15.8 µM

CCCCC(CC)COC(=O)c1ccccc1C(=O)O (configuration not stated)
inactive: Potency (Tov-21-G) | Potency (Tov112D) | activity, negative = cell killing ([1]; at 91.6 µM (top of the series), tumour line B) -11.6% | activity, negative = cell killing ([1]; at 91.6 µM (top of the series), tumour line D) -15.6% | activity, negative = cell killing ([1]; at 99.2 µM (top of the series), tumour line C) -7.68% | Potency (astro) | max response [2] 1.45% and -0.807%

CCN1C(=O)c2ccccc2C1Nc1ccc(OCCN2CCCCC2)cc1 (configuration not stated)
active: Potency [1] 7.94 µM
inactive: Potency (Tov-21-G) | Potency (Tov112D) | activity, negative = cell killing [1, 3] -27.4% | Potency (astro)

CN1C(CSCC(F)(F)F)Nc2cc(Cl)c(S(N)(=O)=O)cc2S1(=O)=O (configuration not stated)
inactive: Potency (Tov-21-G) | Potency (Tov112D) | activity, negative = cell killing [1, 3] -3.33% | activity, negative = cell killing ([1]; at 46.1 µM (top of the series), tumour line C) -15.1% | Potency (astro)

C[C@@]12CCC[C@H]1[C@@H]1CC[C@H]3C[C@@H](O)CC[C@]3(C)[C@H]1CC2
inactive: Potency (Tov-21-G) | Potency (Tov112D) | activity, negative = cell killing [1, 3] -21.2% | Potency (astro)
active: Potency [1] 7.08 µM

NC(=O)COCCN1CCN(C(c2ccccc2)c2ccc(Cl)cc2)CC1 (configuration not stated)
active: Potency [1] 5.01 µM
inactive: Potency (Tov-21-G) | Potency (Tov112D) | activity, negative = cell killing [1, 3] -14% | Potency (astro)

Cc1cc(O)c2c(O)c3c(O)cccc3cc2c1
active: Potency [1] 14.1 µM
inactive: Potency (Tov-21-G) | Potency (Tov112D) | activity, negative = cell killing [1, 3] -27.7% | Potency (astro)
